Assay in all cases: NCI-60 one-dose screen, 48 h (100 = growth as untreated, 0 = no growth, -100 = all killed)
In one assay the test system is NCI-H226 lung. The note with it: 10 µM unless noted.
The subject of another assay is HOP-92 NSCLC. To be noted: 10 µM unless noted.
The test system of another assay is SF-295 CNS. The note with it: 10 µM unless noted.
Another assay concerns HCT-15 colon. To be noted: 10 µM.
In another assay the test system is SK-MEL-5 melanoma. To be noted: 10 µM unless noted.
The next assay has as its system EKVX NSCLC. To be noted: 10 µM unless noted.
Another assay relates to TK-10 renal. The note with it: 10 µM unless noted.
Another assay concerns CCRF-CEM leukemia. The note with it: 10 µM unless noted.
The test system of the next assay is MOLT-4 leukemia. The note with it: 10 µM.
The test system of another assay is SR leukemia. The note with it: 10 µM.
The subject of another assay is RPMI-8226 leukemia. To be noted: 10 µM unless noted.
The next assay has as its system IGROV1 ovarian. The note with it: 10 µM.
The next assay has as its system HCC-2998 colon. The note with it: 10 µM unless noted.
The test system of the next assay is NCI-H322M lung. To be noted: 10 µM unless noted.
A further assay concerns HOP-62 NSCLC. The note with it: 10 µM unless noted.
Another assay concerns NCI-H522 lung. The note with it: 10 µM unless noted.
The next assay has as its system K-562 leukemia. To be noted: 10 µM unless noted.
The subject of the next assay is SNB-19 CNS. To be noted: 10 µM unless noted.
A further assay deals with LOX IMVI melanoma. The note with it: 10 µM unless noted.

Drawing on PubChem BioAssay (NCI), this text covers growth for ten compounds.

The panel holds about 83,000 compounds, 20% with a hit somewhere; the sample as a whole holds those more often.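 The endpoint reported here, percent growth, reads 100 for growth as untreated, 0 for no net growth and -100 for all cells dead.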 A number with no mark means an inactive call. Calls of active or inactive are those of the source. The calls were made as follows: active = growth percent below 10; inactive = the rest.

Regarding `O=C(N/N=C/c1ccc([N+](=O)[O-])o1)c1cc([N+](=O)[O-])cc([N+](=O)[O-])c1O`, the growth in the assay on NCI-H226 lung is 97.9%; with HOP-92 NSCLC, 117%; in the assay on SF-295 CNS it was 104%; with HCT-15 colon it was 93.3%; in the assay with SK-MEL-5 melanoma, 95%; with EKVX NSCLC, 108%. For the same compound, the growth in the assay with TK-10 renal is 121%; with CCRF-CEM leukemia it was 98.3%; with MOLT-4 leukemia, 62.8%; in the assay on SR leukemia it was 70.7%; in the assay on RPMI-8226 leukemia, 99.8%; in the assay with IGROV1 ovarian, 97%. Further, in the assay with HCC-2998 colon, the growth was 102%.
Take `CCC[CH2][Sn]([CH2]CCC)([CH2]CCC)[O]C(=O)c1ccc(Cl)cc1Cl`: the growth with NCI-H322M lung was -86.5% (active); in the assay on HOP-62 NSCLC it was -82.2% (active); in the assay with HOP-92 NSCLC, -84.6% (active); in the assay with NCI-H522 lung, -73.3% (active); with K-562 leukemia, -38.2% (active); with SF-295 CNS, -89.9% (active). Besides, the growth is -82.9% (active) in the assay with HCT-15 colon; -86.3% (active) in the assay on SNB-19 CNS; -96.1% (active) in the assay with SK-MEL-5 melanoma; -70.3% (active) in the assay with LOX IMVI melanoma; -65% (active) with EKVX NSCLC; -90.5% (active) with TK-10 renal. Besides, the growth was -16.6% (active) with MOLT-4 leukemia, 3.12% (active) in the assay with SR leukemia, -68.5% (active) with IGROV1 ovarian and -90.9% (active) in the assay with HCC-2998 colon.
For the compound `COc1cc(NCCCCCN=C(N)N)c2ncccc2c1`, the growth in the assay with NCI-H322M lung was 61.4%; with HOP-62 NSCLC, 45.7%; with HOP-92 NSCLC, 66.7%; in the assay on NCI-H522 lung, 9.47% (active); with K-562 leukemia, 16.1%; with SF-295 CNS, 61.1%. Moreover, the growth is 99.2% in the assay on HCT-15 colon; 66.4% in the assay with LOX IMVI melanoma; 65.4% in the assay with EKVX NSCLC; 39.8% with CCRF-CEM leukemia; 4.38% (active) in the assay on MOLT-4 leukemia; 58.2% in the assay on RPMI-8226 leukemia. In the assay with HCC-2998 colon, the growth is 55.9%.
Take `CC(=O)O[C@H]1C[C@H](O[C@H]2[C@@H](O)C[C@H](O[C@H]3[C@@H](O)C[C@H](O[C@H]4CC[C@@]5(C)C(CCC6C5C[C@@H](O)[C@]5(C)[C@@H](C7=CC(=O)OC7)CC[C@]65O)C4)O[C@@H]3C)O[C@@H]2C)O[C@H](C)[C@H]1O[C@@H]1O[C@H](CO)[C@@H](O)[C@H](O)[C@H]1O` (stereo partly specified): the growth was -98.6% (active) in the assay with NCI-H226 lung; -15.1% (active) in the assay with HOP-92 NSCLC; -84% (active) with SF-295 CNS; -79.1% (active) with HCT-15 colon; -100% (active) with SNB-19 CNS; -97.4% (active) with LOX IMVI melanoma. Further, the growth with EKVX NSCLC is -98.3% (active); in the assay on TK-10 renal, -91% (active); in the assay on CCRF-CEM leukemia, -23.5% (active); in the assay on MOLT-4 leukemia, -32.1% (active); with SR leukemia, -31% (active); in the assay on RPMI-8226 leukemia, -0.309% (active). In addition, the results for the growth with IGROV1 ovarian and in the assay on HCC-2998 colon were 7.96% (active) and -95% (active), respectively.
Turning to `N#[N+]c1nc2nc(N)[nH]c(=O)c2[nH]1`, the growth was 98% in the assay on NCI-H226 lung; 92.5% in the assay with HOP-62 NSCLC; 93.2% in the assay with HOP-92 NSCLC; 101% in the assay on K-562 leukemia; 101% in the assay with SF-295 CNS; 97.9% in the assay with HCT-15 colon. In addition, the growth is 92.5% in the assay on SK-MEL-5 melanoma; 98.5% in the assay on LOX IMVI melanoma; 100% in the assay on EKVX NSCLC; 94.2% in the assay on SR leukemia; 97% in the assay on RPMI-8226 leukemia; 107% in the assay with IGROV1 ovarian.
With `ClCCN(CCCl)c1ccc(/C=C\c2ccnc3ccccc23)cc1`, the growth with NCI-H322M lung was 92.3%; in the assay on HOP-62 NSCLC, 120%; in the assay with HOP-92 NSCLC it was 46.6%; in the assay with K-562 leukemia, 60.9%; in the assay on SF-295 CNS, 69.4%; in the assay on HCT-15 colon it was 75%. Besides, the growth in the assay on LOX IMVI melanoma was 80.3%; in the assay on EKVX NSCLC it was 81%; in the assay with CCRF-CEM leukemia it was 71%; with HCC-2998 colon, 91.6%.
Consider `Cc1nnc([S-])s1.[Au+].c1ccc([PH+](c2ccccc2)c2ccccc2)cc1`, for which the growth in the assay on NCI-H322M lung was 84.2%; in the assay on HOP-62 NSCLC it was 28.2%; in the assay with HOP-92 NSCLC it was -76.6% (active); in the assay on NCI-H522 lung it was -75.3% (active); in the assay with K-562 leukemia it was 1.12% (active); in the assay on SF-295 CNS it was 75%. Besides, the growth with HCT-15 colon was -76% (active); in the assay on SNB-19 CNS it was 19.2%; in the assay on SK-MEL-5 melanoma, -45.9% (active); in the assay on LOX IMVI melanoma, -60.6% (active); in the assay with EKVX NSCLC it was 56.4%; with CCRF-CEM leukemia, 0.579% (active). Besides, the growth in the assay on MOLT-4 leukemia is -9.08% (active); in the assay on SR leukemia, 7.04% (active); in the assay on RPMI-8226 leukemia it was -1.82% (active); in the assay on HCC-2998 colon, 37%.
As for `CC[C@]12C=CCN3CC[C@@]4(c5ccc(OC)cc5N(C)[C@H]4[C@@](O)(C(=O)OC)[C@@H]1OC(=O)CCCN1CCN(CCCC(=O)O[C@@H]4[C@]5(CC)C=CCN6CC[C@@]7(c8ccc(OC)cc8N(C)[C@H]7[C@@]4(O)C(=O)OC)[C@@H]65)CC1)[C@@H]32`, the growth in the assay with NCI-H322M lung was -88.5% (active); in the assay with HOP-62 NSCLC, -82.5% (active); in the assay on HOP-92 NSCLC it was -63.3% (active); with NCI-H522 lung, -79.9% (active); in the assay with K-562 leukemia, -62% (active); in the assay on SF-295 CNS, -85.9% (active). Further, the growth is -95.9% (active) in the assay with SK-MEL-5 melanoma; -89.1% (active) in the assay with LOX IMVI melanoma; -88.4% (active) in the assay on EKVX NSCLC; -87.9% (active) with TK-10 renal; -56.7% (active) with CCRF-CEM leukemia; -55.2% (active) in the assay with RPMI-8226 leukemia. Moreover, the growth in the assay with IGROV1 ovarian was -76.6% (active); with HCC-2998 colon it was -86.6% (active).
As for `CCN1CC2(CN(CC)C1=S)C(=O)NC(=O)NC2=O`, the growth was 107% in the assay with NCI-H322M lung; 90.1% with HOP-62 NSCLC; 53.9% in the assay on HOP-92 NSCLC; 84.7% in the assay with NCI-H522 lung; 87.5% in the assay with K-562 leukemia; 95.1% with SF-295 CNS. Besides, the growth in the assay with HCT-15 colon is 99.9%; in the assay with SNB-19 CNS it was 107%; with LOX IMVI melanoma, 103%; with EKVX NSCLC, 99%; in the assay with CCRF-CEM leukemia, 101%; in the assay on MOLT-4 leukemia, 107%. The growth is 114% with SR leukemia, 100% in the assay on RPMI-8226 leukemia, 103% with IGROV1 ovarian and 99.7% with HCC-2998 colon.
With `C[C@]12C[C@H](O)[C@H]3[C@@H](CCC4=CC(=O)CC[C@@]43C)[C@@H]1CC[C@@H]2O`, the growth is 110% with NCI-H322M lung; 105% in the assay with HOP-62 NSCLC; 95.5% in the assay with HOP-92 NSCLC; 104% in the assay with K-562 leukemia; 85.6% in the assay with SF-295 CNS; 100% in the assay on HCT-15 colon. Also, the growth in the assay with SNB-19 CNS is 104%; with SK-MEL-5 melanoma, 100%; in the assay with LOX IMVI melanoma, 96%; with EKVX NSCLC, 94.8%; with MOLT-4 leukemia it was 103%; with RPMI-8226 leukemia it was 98.3%.
